FMDV inh: foot and mouth disease virus antiviral activity | 410,000 tested, 1.2% active | FMDV antiviral cell-based qHTS | Potency, µM (top dose mostly 57.9 µM), inactives show at the top dose activity change, negative = inhibition, hits mostly inhibitors; calls by dose curve; tested in HEK293T cells; note: read-out not given here; potency is the fitted concentration of half-maximal effect; nearly all actives have a fitted effect of over 45% in size
VACV Venus inh: inhibitors of vaccinia virus (Venus reporter); Vaccinia virus Venus reporter expression, fluorescence; Potency, µM (titrated, usually from 36.5 µM), without a hit: top-dose activity change, negative = inhibition, most hits filed as inhibitors; 330,000 tested, 0.46% active; calls by dose curve; tested in A549 cells; note: potency is the fitted concentration of half-maximal effect; nearly all actives have a fitted effect of over 30% in size
Vaccinia mCherry: inhibitors of vaccinia virus infection (mCherry reporter signal) | Vaccinia virus mCherry reporter infection, fluorescence | Potency, µM (doses to about 36.5 µM), for the others: at the top dose activity change, negative = inhibition, actives largely listed as inhibitors | 310,000 tested, 0.63% active | AID 720579; calls by dose curve; tested in A549 cells; note: potency is the fitted concentration of half-maximal effect; nearly all actives have a fitted effect of over 35% in size
HCMV inh: human cytomegalovirus inhibition; HFF cells, HCMV-luciferase reporter, 72 h; stronger effect = lower value; activity change, negative = inhibition, % at 57.5 µM; 410,000 tested, 4.5% active; AID 1259415; in the data active = activity change below about -60%; inconclusive = no clear call, values can overlap the other calls; inactive = above about -39%
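HFF cells seeded 16 h at 37C, treated with compounds, infected with luciferase-reporter HCMV at MOI 1 PFU/cell; luciferase read at 72 h post infection, normalized to buffer-only and Salinomycin controls.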
MARV entry inh: blocks Marburg virus binding to or entry into cells | Marburg virus pseudotyped entry inhibition, cell reporter | Potency, µM (doses to about 37.8 µM), for the others: top-dose activity change, negative = inhibition, most hits filed as inhibitors | 300,000 tested, 1.8% active; calls by dose curve; tested in HEK293 cells; note: potency is the fitted concentration of half-maximal effect
Lassa entry inh: blocks Lassa virus binding to or entry into cells | 300,000 tested, 1.2% active | Lassa virus pseudotype entry inhibition, cell reporter | AID 540256 | Potency, µM (highest dose often 37.9 µM), inactives show top-dose activity change, negative = inhibition, actives largely listed as inhibitors; calls by dose curve; tested in HEK293 cells; note: potency is the fitted concentration of half-maximal effect; nearly all actives have a fitted effect of over 50% in size
Active calls of the source: *; i = inactive; ? = inconclusive; . = not tested or not shown; + = active, no number; ! = a repeat was not active; [ ] = remark or other dose. Rows were chosen to be rich in hits. Some 6.5% of all compounds tested hit in one or more screens of this group. % is set by controls: 0 for no effect and ±100 for the full control effect.

SMILES	FMDV inh	VACV Venus inh	Vaccinia mCherry	HCMV inh	MARV entry inh	Lassa entry inh
Cc1cc(C)c2c(N=CN(C)C)c(C(=O)N3CCN(c4ncccn4)CC3)sc2n1	-4.8%	-13.6%	-18.1%	11.4	-26.0%[46.1 µM]	-7.3%
CCOc1ccc(CNS(=O)(=O)c2c(C(=O)N3CCCCCC3)c(C)n(C)c2C)cc1OC	-5.2%	-3.5%	-9.9%	-12.2	.	-3.2%[46.1 µM]
Cc1ccccc1-c1nc2ccccc2c(=O)n1C1CCS(=O)(=O)C1 (configuration not stated)	.	-9.1%	i	-33.1	-2.3%	14.8%
COc1ccccc1N(CC(=O)Nc1cc(C)cc(C)c1)S(C)(=O)=O	-7.9%	-10.0%	-6.5%	-27.3	6.6%[46.1 µM]	7.8%[46.1 µM]
COc1cc(C=O)cc(OC)c1[N+](=O)[O-]	.	-6.8%	-8.2%	.	.	.
S=C(Nc1ccccn1)Nc1ccccc1Cl	41.1%	-7.8%	i	-82.8*	8.7%[46.1 µM]	-11.6%
Oc1ccc(COCc2ccccc2)c2cccnc12	-0.6%	?	-23.5%	-98.7*	?	?
Cc1c(C)n(Cc2ccccc2)c2ccc(C(=O)NCc3ccccc3F)cc12	16.7%	-5.6%	-11.1%	+	.	-28.8%[46.1 µM]
O=C(CCN1CCN(Cc2ccccc2)CC1)NNC(=O)Cc1ccc(Cl)c(Cl)c1	-23.6%	?	28.2µM*	-10.9	-24.4%	15.1%
CC(C)Cn1cc(NC(=O)N2CCN(c3ccc(F)cc3)CC2)c2ccccc2c1=O	-23.9%	-3.4%	1.9%	-11.4	.	?
O=C1C=C2C=C[C@@H]3CC2(O1)[C@H]1CCCCN31	?	-24.7%	?	-94.3*	.	.
Cc1c(C(=O)c2no[n+]([O-])c2C(=O)c2cnn(C)c2C)cnn1C	39.8µM*	-12.9%	-16.0%[1.46 µM]	-107.0*	-2.5%	2.3%
COc1ccc(C(=O)N2CCCCC2CCN2CCOCC2)cc1 (configuration not stated)	-18.4%	-2.7%	-11.5%	24.0	-4.1%[46.1 µM]	-1.9%[46.1 µM]
CC(C)=CCc1c(O)cc2oc3c(CC=C(C)C)c(O)c(O)c(CC=C(C)C)c3c(=O)c2c1O	22.4µM*	?	?	-101.0*	.	.
CCCCCN(CCCCC)C(=O)C(CCC(=O)O)NC(=O)c1ccc(Cl)c(Cl)c1 (configuration not stated)	-11.1%	-9.4%	-8.9%	-60.7*	?	-1.2%
Cc1cc(C(=O)CSc2nnnn2C)c(C)n1-c1ccc2c(c1)OCCO2	13.9%	.	.	52.8	-22.1%	26.7%
O=C(c1ccc(Cl)c([N+](=O)[O-])c1)N(Cc1ccc(Cl)cc1)C1CCS(=O)(=O)C1 (configuration not stated)	12.5%	-0.8%	-6.3%	-60.1*	?	-12.3%
O=C(Cc1ccccc1)N1CCN(c2ccc([N+](=O)[O-])cc2)CC1	?	.	.	-63.6*	1.4%	.
CCCNC(=O)c1c(O)c2cccc3c2n(c1=O)CCC3	-13.6%	-26.9%	i	-17.4	-6.0%[46.1 µM]	5.8%[46.1 µM]
Cc1cc(Br)c2[nH]c3c(c2c1)CCCC3=O	-0.7%	?	.	-7.9	-8.5%[46.1 µM]	-1.5%
O=C(CCS(=O)(=O)c1ccc(Br)cc1)N1CCN(Cc2ccccc2)CC1	?	?	.	49.3	-16.2%[46.1 µM]	-14.9%
Cc1c(C(=O)N(C)Cc2cccc(F)c2)oc2c(Cl)cccc12	7.08µM*	-1.3%	-4.4%	-29.3	?	?
FC(F)(F)c1ccccc1-c1ccc2ncnc(NCCN3CCOCC3)c2c1	-11.9%	.	.	.	.	.
O=C(CSc1nnc(NC(=O)C2CCC2)s1)Nc1ccc(N2CCOCC2)cc1	-11.9%	.	.	-107.7*	-15.3%	-8.2%
Cc1nn(-c2ccccc2)c(C)c1/C=N/NC(=O)c1ccc(F)cc1	44.6%	.	.	1.5	.	.
SMILES	FMDV inh	VACV Venus inh	Vaccinia mCherry	HCMV inh	MARV entry inh	Lassa entry inh
C[C@@]12CCC[C@H]1C1CC[C@H]3C[C@H](O)CC[C@]3(C)C1CC2 (some centres not stated)	-19.7%	-19.7%	-6.6%	.	.	.
COc1ccc(-c2[nH]c(-c3cccc(OC)c3)nc2SCC(=O)Nc2ccc3c(c2)OCO3)cc1	4.7%	-8.9%	-12.9%	?	-13.6%[46.1 µM]	7.94µM*
Cc1ccc(Cn2c(C)c3cnn(CC(=O)O)c(=O)c3c2C)cc1	-14.5%	0.1%	2.4%	31.0	8.1%[46.1 µM]	4.2%[46.1 µM]
COc1cccc(C(=O)Nc2cc(C)on2)c1	47.9%	-2.0%	i	39.5	.	.
CCN(CC)CCCCN1c2ccccc2Sc2ccccc21	?	?	-28.3%	1.1	11.2µM*	?
CC(=O)Nc1ccc(NC(=O)COC(=O)c2ccccc2OCc2cccc(Br)c2)cc1	.	-12.9%	-8.4%	.	.	.
CCCCNC(=O)c1nc2cc(C)c(C)cc2nc1-c1ccccc1	.	.	.	17.5	.	.
COc1cc2c(cc1OC)n(Cc1ccc([N+](=O)[O-])cc1)c(=O)n1nc(-c3ccccc3)nc21	-3.1%	-28.1%	-24.6%	-3.3	.	-28.5%[46.1 µM]
Oc1ccccc1-c1cc(-c2ccccc2)no1	9.8%	-8.3%	.	176.3	?	?
Cc1ccc(S(=O)(=O)N2CCN(c3ncnc4c3cnn4-c3ccccc3)CC2)cc1	-12.3%	0.2%	-14.0%	-7.0	4.9%	-17.6%
COc1ccc(CNC(=O)[C@H](C)N2C(=O)N3CCc4c([nH]c5ccccc45)[C@@]3(C)C2=O)cc1OC	31.6µM*	-19.0%	-20.6%	?	.	.
C[C@@H]1CCCCO[C@@H](CN(C)Cc2ccc(Cl)c(Cl)c2)[C@@H](C)CN([C@H](C)CO)C(=O)c2cc(NC(=O)CCC(F)(F)F)ccc2O1	-20.7%	?	?	-60.5*	.	.
O=C(Nc1ccc2c3c(cccc13)CC2)c1cccc([N+](=O)[O-])c1	-15.6%	-6.4%	-18.0%	-60.8*	?	-12.9%
CCc1noc(C)c1C(=O)Nc1ccc(Cl)c(S(=O)(=O)N2CCCCC2)c1	22.4µM*	-24.3%	-4.7%	-34.9	?	-17.2%
O=[N+]([O-])c1ccc(Nc2nc(NC3CCCCC3)nc(N3CCCC3)n2)cc1	-2.7%	-13.1%	-6.0%	-73.3*	?	-29.3%[46.1 µM]
CC(=O)OC[C@@H]1O[C@H](CCO/N=C(\C)CCN2CCCc3nc(C)c(C)cc32)C=C[C@@H]1OC(C)=O	.	.	.	.	-28.1%[14.2 µM]	.
Nc1nonc1-n1nnc(C(=O)N/N=C/c2ccc(O)cc2)c1CN1CCCCCC1	-13.9%	-15.5%	i	-61.1*	.	.
COC(=O)C(c1cccc(OC)c1)(c1cn(C)c2ccccc12)C(Nc1ccccc1)c1ccccc1 (configuration not stated)	.	.	.	-6.0	.	.
C[C@H]1[C@@H](NC(=O)Nc2ccc(C(F)(F)F)cc2)CC[C@@]23CCCN2C(=O)CCC[C@@H]13	.	.	.	-27.3	.	.
O=C(OC1CNC(C#Cc2cc3ncnc(Nc4ccc5c(ccn5Cc5cc(F)ccc5F)c4)c3s2)C1)N1CCOCC1 (configuration not stated)	.	.	.	.	.	3.97µM*
COc1ccc2[nH]c(=O)c3c(c2c1)OC(C)(C)C=C3	-24.3%	11.2µM*	12.6µM*	-96.4*	-6.0%	-13.8%
COc1ccc2c(c1)[C@@H](NC(=O)OCc1ccccc1)[C@H](C)[C@@H](c1ccccc1)N2C(=O)NC(C)C	.	.	.	-10.3	.	.
C=C(C[C@@]1(C(=O)OC)C=C[C@@H](C)[C@H](c2ccccc2Br)N1C(=O)C(F)(F)F)c1ccccc1	.	.	.	.	-13.5%[14.2 µM]	.
O=C(C=Cc1ccccc1)Nc1cccc(C(=O)NCc2ccccc2)c1	.	.	.	.	.	10.6%[46.1 µM]
CCn1c(=O)cc(OCC(=O)N(C)c2cc(Cl)ccc2C)c2ccccc21	-10.1%	-5.3%	-8.4%	-16.1	-27.7%[46.1 µM]	-2.4%[46.1 µM]
